High-throughput results deposited in PubChem by National Center for Advancing Translational Sciences (NCATS).
Rows were chosen to be rich in hits. Some 12% of all compounds tested hit in one or more screens of this group.
G9a block: qHTS Assay for Inhibitors of Histone Lysine Methyltransferase G9a | actives 8.8% (n = 350,000) | Potency, µM (doses to about 102 µM), actives largely listed as inhibitors | G9a H3K9 monomethylation, AlphaScreen, 2 h | Histone-lysine N-methyltransferase EHMT2 (Homo sapiens), Q96KQ7 | AID 504332, 2011; note: nearly all actives have a fitted effect of over 75% in size
Target sequence (Q96KQ7 913-1193 limits assumed): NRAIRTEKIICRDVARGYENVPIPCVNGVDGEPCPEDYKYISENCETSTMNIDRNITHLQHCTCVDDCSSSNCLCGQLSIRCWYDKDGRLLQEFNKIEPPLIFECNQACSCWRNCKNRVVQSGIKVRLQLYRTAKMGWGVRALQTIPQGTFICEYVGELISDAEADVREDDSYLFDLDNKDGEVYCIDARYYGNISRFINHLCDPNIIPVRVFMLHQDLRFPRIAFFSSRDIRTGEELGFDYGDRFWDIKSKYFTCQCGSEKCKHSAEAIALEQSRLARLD
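Chemiluminescent proximity detection of H3K9 monomethylation, read after 10 min bead incubation in the dark. Reaction: 20 nM G9a, 500 nM biotin-H3K9 peptide, 20 uM SAM cofactor, 2 h, room temperature, following 15 min enzyme-compound preincubation.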
HP1b chromo inh: HTS for Inhibitors of HP1-beta Chromodomain Interactions with Methylated Histone Tails; Chromobox protein homolog 1 (Homo sapiens), P83916; AlphaScreen HP1-beta / biotin-H3K9me3 peptide binding; Potency, µM (highest dose often 114 µM), hits mostly inhibitors; actives 0.56% (n = 390,000); AID 540317, 2011; note: nearly all actives have a fitted effect of over 70% in size
Target sequence (P83916 whole entry, looked up): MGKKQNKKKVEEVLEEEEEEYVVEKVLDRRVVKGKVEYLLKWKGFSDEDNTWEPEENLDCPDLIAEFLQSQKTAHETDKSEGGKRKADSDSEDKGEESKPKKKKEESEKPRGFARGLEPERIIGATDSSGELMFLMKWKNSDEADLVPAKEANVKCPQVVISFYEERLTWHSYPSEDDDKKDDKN
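AlphaScreen: HP1-beta (50 nM) preformed 30 min with biotin-H3(1-18)K9me3 peptide (50 nM) in PBS pH 7.4, 0.01% Tween-20. Compound added for 30 min at RT, then streptavidin donor/nickel chelate acceptor beads (10 ug/mL) for 30 min.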
PLK1 PBD block: qHTS for Inhibitors of PLK1-PDB (polo-like kinase 1 - polo-box domain): Primary Screen. Serine/threonine-protein kinase PLK1 (Homo sapiens), P53350. Plk1 PBD binding of FITC phosphopeptide, fluorescence polarization. Potency, µM, actives largely listed as inhibitors. actives 2.8% (n = 360,000); note: series mostly up to about 57 µM; nearly all actives have a fitted effect of over 65% in size
BAZ2B block: qHTS Assay for Inhibitors of BAZ2B; Bromodomain adjacent to zinc finger domain protein 2B (Homo sapiens), Q9UIF8; actives 4.4% (n = 360,000); AlphaScreen BAZ2B-H3K14Ac peptide displacement; AID 504333, 2011; Potency, µM (titrated, usually from 114 µM), usual class: inhibitors; note: nearly all actives have a fitted effect of over 60% in size
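BAZ2B (50 nM) with biotin-H3(5-23)K14Ac peptide (50 nM) in PBS pH 7.4, 0.01% Tween-20, preformed 30 min, then compound 30 min at room temperature; top concentration 110uM. AlphaScreen streptavidin donor/nickel chelate acceptor beads (10 ug/mL final), 20 min dark, signal read.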
JMJD2A Tudor inh: qHTS Assay for Inhibitors of JMJD2A-Tudor Domain. actives 4.4% (n = 390,000). Lysine-specific demethylase 4A (Homo sapiens), O75164. Potency, µM (top dose mostly 114 µM), actives largely listed as inhibitors. AlphaScreen JMJD2A-Tudor / H3K4me3 peptide binding; note: nearly all actives have a fitted effect of over 50% in size
PI5P4Ka inh: qHTS for Inhibitors of phosphatidylinositol 5-phosphate 4-kinase (PI5P4K); PI5P4Kalpha enzyme, ADP-Glo luminescence, 60 min; stronger effect = lower value; actives 1.2% (n = 330,000); AID 652105, 2013; max response, %; active = max response of -50% or lower; inconclusive = between -30% and -50%; inactive = -30% or higher; note: value at the top dose of about 77 µM
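Human PI5P4Kalpha with substrate in 0.038 M HEPES pH 7.4, 0.28 mM EGTA, 0.1% CHAPS, 5% DMSO; reaction started with 5 microM ATP (final), 60 min at room temperature. ADP formed read by ADP-Glo luminescence.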
A number is an active result; – = inactive; ? = inconclusive; · = not tested or not shown; [ ] = dose if it differs, or a comment. Unless noted, calls come from the whole dose curve; as a rule, active = well fitted curve in the direction sought with a large enough effect; inconclusive = small, poorly fitted or top-dose-only effect, or another doubt; inactive = no such curve, though single readings can be large; an effect the other way counts as inactive or inconclusive.

SMILES	G9a block	HP1b chromo inh	PLK1 PBD block	BAZ2B block	JMJD2A Tudor inh	PI5P4Ka inh
CCCN1C(=O)c2cc(C(=O)Nc3ccc(OC)cc3OC)ccc2C1Nc1ccc(OC)cc1OC (stereo not given)	22µM	–	–	?	28µM	–
CCOc1cccc(C(=O)NC(=S)Nc2ccc(N3CCCC3)cc2)c1	?	14µM	–	8.9µM	?	–
O=C(CCc1c[nH]c2ccccc12)NCc1ccc2c(c1)OCO2	56µM	–	–	?	–	–
O=C(N/N=C(\c1ccccc1)c1ccccn1)c1cccc([N+](=O)[O-])c1	–	–	–	25.1µM	?	–
Cc1ccc(NC(=O)C(C)OC(=O)CCN=C2NS(=O)(=O)c3ccccc32)cc1 (stereo not given)	?	–	–	–	–	–
Cc1nc2[nH]c(=S)[nH]c2c(=O)[nH]1	·	–	–	·	20µM	–
COc1ccc(NC(=O)CN(C)C(=O)c2oc3ccccc3c2C)cc1	–	–	–	–	–	–
COCCC(=O)N1CCOCC1c1cc(C(=O)NCc2ccccc2)no1 (stereo not given)	·	·	–	·	·	–
O=C1C(Cc2ccccc2)Nc2ncnc(N3CCN(c4ccccc4)CC3)c2N1Cc1ccccc1 (stereo not given)	?	–	?	?	63µM	–
CC(C)(C)OC(=O)NCc1ccc(CNC(=O)c2[nH]cnc2C(=O)NCC(=O)OCc2ccccc2)cc1	–	–	–	–	–	–
COc1ccc(-c2cc(C(=O)NCc3ccco3)c3ccccc3n2)c(OC)c1	·	–	–	?	–	–
O=C1Cc2c([nH]c3ccc(Br)cc23)-c2ccccc2N1	39.8µM	–	–	·	–	–
CCn1c(-c2ccc(F)cc2)n[nH]c1=S	?	–	–	–	5µM	–
NC(=O)COC(=O)C12CC3CC(CC(O)(C3)C1)C2	–	–	?	–	–	–
C=CCNC(=O)NC(=O)COC(=O)/C=C/c1cccc([N+](=O)[O-])c1	–	–	–	–	–	-83
COc1ccc(N=C2SC(CC(=O)Nc3ccccc3)C(=O)N2Cc2ccccn2)cc1 (stereo not given)	50µM	–	–	?	–	–
Cc1c(C(=O)Nc2ccccc2)sc2nc(-c3cc4ccccc4oc3=O)[nH]c(=O)c12	–	–	·	–	–	·
CSc1ccc(-c2nc3ncccn3c2Nc2ccc(C)c(C)c2)cc1	–	–	·	–	–	·
N#C/C(=C\c1ccncc1)c1nc2ccccc2c(=O)[nH]1	25.1µM	–	–	?	–	–
CC(=O)c1ccc(OCC(=O)N2CCN(S(=O)(=O)c3ccc(Br)s3)CC2)cc1	?	–	–	–	–	–
Cc1c(CCO)c(=O)[nH]n1S(=O)(=O)c1ccc(Cl)cc1Cl	–	–	–	–	–	–
Cc1ccc(C(C)C)c(OCC(=O)Nc2ccc3c(c2)nc(CN2CCCC2)n3C)c1	45µM	–	–	11µM	?	–
CO[C@]1(NC(=O)CSCC#N)C(=O)N2C(C(=O)O)=C(CSc3nnnn3C)CS[C@H]21	–[12.7 µM]	·	·	·	·	·
Cc1sc2ncn(CC(=O)N3CCN(c4ccc(Cl)cc4)CC3)c(=O)c2c1S(=O)(=O)N1CCN(c2ncccn2)CC1	–	–	·	–	–	·
CN1CCSc2ccc(C(=O)NCc3ccccc3)cc21	39.8µM	–	–	?	–	–
SMILES	G9a block	HP1b chromo inh	PLK1 PBD block	BAZ2B block	JMJD2A Tudor inh	PI5P4Ka inh
Cc1ccc(C)n1-c1nnc(N2CCC(C(=O)Nc3ccccc3Br)CC2)s1	–	–	·	–	–	·
COC(=O)c1sc2cccc(F)c2c1S(=O)(=O)NCc1ccccc1Cl	–	–	·	–	–	·
C=C(C)C(=O)Nc1ccc(OC(F)(F)C(F)F)c(NC(=O)C(=C)C)c1	·	56µM	?	45µM	79µM	–
COCCCN(C(=O)C1=COCCO1)c1c(N)n(Cc2ccccc2)c(=O)[nH]c1=O	·	·	–	·	·	–
CC(C)(C)OC(=O)N1CCC(c2c(C(=O)N3CCC(c4ccccc4)C3)cnn2-c2cccc(Cl)c2)CC1 (stereo not given)	–	–	·	–	?	·
Cc1nnc(SCC(=O)Nc2ccc3[nH]c(=O)[nH]c3c2)s1	?	–	–	–	–	–
Cn1c(=O)c2c(ncn2CC(=O)OCC(=O)NNC(=O)c2ccc(Cl)cc2)n(C)c1=O	–[12.7 µM]	–	–	–	–	–
Cc1cccc(NC(=S)NNc2cccc(Cl)c2)c1	32µM	10µM	27µM	10µM	56µM	–
COCCn1c(C)cc(O)c(C(c2ccccc2)N2CCN(c3ccc(F)cc3)CC2)c1=O (stereo not given)	?	–	·	–	–	·
CN(CC(=O)Nc1ccccc1Sc1ccccc1)C1CCCCC1	–	–	–	–	–	–
COc1cc(S(=O)(=O)NCc2ccncc2)ccc1Br	·	–	–	–	–	–
COc1ccc(NC(=O)Cn2c(=O)n(-c3ccc(C)c(C)c3)c(=O)c3c(C)c(C)sc32)cc1	–	–	·	–	–	·
O=C(C[n+]1ccccc1)Nc1c(Cl)cc(Cl)cc1Cl	·	–	–	35µM	–	–
CCN1CCN(c2ccc(N=Cc3ccc(O)cc3O)cc2)CC1	·	?	–	32µM	?	–
Cc1cc(C)n(-c2ccc(C(=O)OC(C)C(=O)Nc3ccc(C(N)=O)cc3)cc2)n1 (stereo not given)	79.4µM	–	–	–	–	–
COc1ccc(Nc2ccc(C(=O)O)cc2[N+](=O)[O-])cc1	–	–	–	–	–	–
COc1ccc(S(=O)(=O)Nc2cc3c(cc2NCc2ccccc2)n(C)c(=O)n3C)cc1OC	13µM	–	·	50µM	?	·
Cn1c(=O)n(C)c2cc(NS(=O)(=O)c3ccccc3)c(NCc3ccccc3)cc21	11µM	?	·	50µM	?	·
CN(CC1COc2ccccc2O1)C(=O)c1cccc(S(=O)(=O)N2CCCC2)c1 (stereo not given)	1µM	–	–	–	–	–
O=C1CS/C(=N/N=C2CCCC2)N1	?	–	–	79µM	–	–
COC(=O)c1cc(NS(=O)(=O)c2ccc(N3CCCCCC3)c([N+](=O)[O-])c2)cc(C(=O)OC)c1	44.7µM	–	–	?	?	–
CN(C)CCCNC(=O)/C(=C/c1ccc(-c2ccc([N+](=O)[O-])cc2)o1)NC(=O)c1ccccc1	–	–	–	–	–	–
